Laboratory results taken from PubChem BioAssay (Tox21).
Several values for one entry are separate records, joined by “and”; a condition that tells them apart may be missing. Identical values can stand only once. Inconclusive results are not listed. Entries that show only a call come without a potency. A structure can be active in one record and inactive in another. Activity calls are given as the source filed them. Unless noted, the call rests on the fitted dose curve; in most records, active means well fitted curve in the direction sought with a large enough effect in the repeat runs; inconclusive means weak or mixed curves; inactive means no such curve, though single readings can be large; an effect the other way counts as inactive or inconclusive.

Assays:
[1] = qHTS assay to identify small molecule agonists of the hypoxia (HIF-1) signaling pathway - cell viability counter screen (AID 1224844; calls by dose curve; further: nearly all actives have a fitted effect of over 50% in size)
In short: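 Multiplexed with the HRE beta-lactamase assay, this viability read used CellTiter-Glo luminescence (30 min, RT) on HRE-bla ME-180 cells treated 17 hrs with compounds in 0.5% dialyzed FBS medium.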

[2] = qHTS assay to identify small molecule agonists of H2AX (AID 1224845; active means well fitted activation curve with a large enough effect in the signal ratio in the repeat runs, not every such curve was filed as active; the % refers to the signal ratio)
In short: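 Phospho-H2AX Ser139 measured by HTRF (ex 320 nm; em 665 and 620 nm) after 24 hr antibody incubation. Compounds, 15 concentrations, 0.76% DMSO, were applied to CHO-K1 cells for 3hr at 37C before lysis.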

[3] = qHTS assay to identify small molecule agonists of the hypoxia (HIF-1) signaling pathway (AID 1224846; active means well fitted activation curve with a large enough effect in the signal ratio in the repeat runs, not every such curve was filed as active; the % refers to the signal ratio)
In short: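 Hypoxia-pathway activation was scored as increased beta-lactamase from an HRE-controlled reporter in ME-180 cells; plated at 2,000 cells per well with 0.5% dialyzed FBS, they were exposed 17 hrs to compounds and then given CCF4-AM.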

[4] = qHTS assay to identify small molecule agonists of H2AX - cell viability counter screen (AID 1224847; calls by dose curve; further: top concentration of the series differs between compounds; nearly all actives have a fitted effect of over 30% in size)
In short: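 Wild-type CHO-K1 cells (10% FBS medium) were plated overnight at 37C, exposed to compounds at 15 concentrations for 3 hr at 37C (0.76% DMSO final), and viability was read as CellTiter-Glo luminescence after 30 min at room temperature.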

[5] = qHTS RealTime-Glo MT Cell Viability Assay in HepG2 cells - 24 hour (AID 1224867); further: nearly all actives have a fitted effect of over 50% in size
In short: (§1)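 Compound treatment began 5 h after plating HepG2 cells (600/well) with NanoLuc luciferase and prosubstrate. Plates stayed at 37 C for 40 h; luminescence was captured at six time points, 0 h through 40 h.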

[6] = qHTS RealTime-Glo MT Cell Viability Assay in HEK293 cells - 32 hour (AID 1224868); further: top concentration of the series differs between compounds; nearly all actives have a fitted effect of over 50% in size
In short: (§2)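 Quantitative high-throughput screen of the Tox21 10K library in HEK293: cells and RealTime-Glo reagents plated together, compound added at 5 h, luminescence monitored through 40 h at 37 C.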

[7] = A CellTox Green Cytotoxicity Assay to monitor cytotoxicity in HEK293 cells - 0 hour (AID 1224869); further: nearly all actives have a fitted effect of over 50% in size
In short: (§3)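 Seeding of HEK293 cells together with cytotoxicity dye preceded a 5 h incubation at 37 C/5% CO2. Test compounds in DMSO were then added and fluorescence monitored across 40 h.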

[8] = qHTS RealTime-Glo MT Cell Viability Assay in HepG2 cells - 40 hour (AID 1224870); further: nearly all actives have a fitted effect of over 50% in size
In short: (§4)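 Real-time viability: cells seeded at 600 per well together with NanoLuc and cell-permeant prosubstrate, compounds added after 5 h incubation. Luminescence tracked at 0, 8, 16, 24, 32 and 40 h of exposure.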

[9] = A CellTox Green Cytotoxicity Assay to monitor cytotoxicity in HEK293 cells - 40 hour (AID 1224871); further: nearly all actives have a fitted effect of over 45% in size
In short: as §3

[10] = qHTS RealTime-Glo MT Cell Viability Assay in HEK293 cells - 16 hour (AID 1224872)
In short: as §2

[11] = qHTS RealTime-Glo MT Cell Viability Assay in HepG2 cells - 8 hour (AID 1224873); further: nearly all actives have a fitted effect of over 55% in size
In short: as §4

[12] = A CellTox Green Cytotoxicity Assay to monitor cytotoxicity in HEK293 cells - 24 hour (AID 1224875); further: series mostly up to about 77 µM; nearly all actives have a fitted effect of over 45% in size
In short: as §3

[13] = A CellTox Green Cytotoxicity Assay to monitor cytotoxicity in HepG2 cells - 16 hour (AID 1224876); further: nearly all actives have a fitted effect of over 45% in size
In short: (§5)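 Nonlytic assay: viable cells exclude the dye, so fluorescence scales with cell death. HepG2 at 600 cells/well, compounds added after 5 h, signal read across 40 h.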

[14] = qHTS RealTime-Glo MT Cell Viability Assay in HepG2 cells - 32 hour (AID 1224877); further: nearly all actives have a fitted effect of over 55% in size
In short: as §1

[15] = A CellTox Green Cytotoxicity Assay to monitor cytotoxicity in HepG2 cells - 24 hour (AID 1224878); further: nearly all actives have a fitted effect of over 45% in size
In short: as §5

[16] = A CellTox Green Cytotoxicity Assay to monitor cytotoxicity in HepG2 cells - 40 hour (AID 1224879); further: nearly all actives have a fitted effect of over 40% in size
In short: as §5

[17] = qHTS RealTime-Glo MT Cell Viability Assay in HEK293 cells - 40 hour (AID 1224874); settings: RealTime-Glo luminescence; max response: stronger effect = lower value; further: nearly all actives have a fitted effect of over 50% in size
In short: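 Tox21 screen in HEK293 using RealTime-Glo MT chemistry, with cells and reagent co-dispensed. Luminescence proportional to viable cell number was captured at intervals during 40 h compound exposure at 37 C.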

[18] = target: Thyrotropin receptor (Homo sapiens) (UniProt P16473); assay: qHTS assay to identify small molecule agonists of the thyroid stimulating hormone receptor (TSHR) signaling pathway (AID 1224843; calls by dose curve; further: nearly all actives have a fitted effect of over 45% in size; further: potency means the concentration at half of the fitted maximal effect)
In short: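 HEK293 cells stably bearing the thyrotropin receptor were plated at 800 cells/well and challenged with compound (30 min, RT). Accumulated cAMP was quantified via cAMP-d2 competing for cryptate-tagged antibody.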

[19] = qHTS assay to identify small molecule antagonists of the estrogen related receptor (ERR) signaling pathway from Tox21 library (AID 1224848); further: nearly all actives have a fitted effect of over 50% in size
In short: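 Reading was by luminescence 30 min after ONE-Glo addition. Before that, ERR cells at 2,000 per well had rested 6 h at 37 C/5% CO2 and then received pin-tooled compounds in DMSO for 18 h at 37 C.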

Thyrotropin receptor (Homo sapiens), sequence (P16473 whole entry, looked up): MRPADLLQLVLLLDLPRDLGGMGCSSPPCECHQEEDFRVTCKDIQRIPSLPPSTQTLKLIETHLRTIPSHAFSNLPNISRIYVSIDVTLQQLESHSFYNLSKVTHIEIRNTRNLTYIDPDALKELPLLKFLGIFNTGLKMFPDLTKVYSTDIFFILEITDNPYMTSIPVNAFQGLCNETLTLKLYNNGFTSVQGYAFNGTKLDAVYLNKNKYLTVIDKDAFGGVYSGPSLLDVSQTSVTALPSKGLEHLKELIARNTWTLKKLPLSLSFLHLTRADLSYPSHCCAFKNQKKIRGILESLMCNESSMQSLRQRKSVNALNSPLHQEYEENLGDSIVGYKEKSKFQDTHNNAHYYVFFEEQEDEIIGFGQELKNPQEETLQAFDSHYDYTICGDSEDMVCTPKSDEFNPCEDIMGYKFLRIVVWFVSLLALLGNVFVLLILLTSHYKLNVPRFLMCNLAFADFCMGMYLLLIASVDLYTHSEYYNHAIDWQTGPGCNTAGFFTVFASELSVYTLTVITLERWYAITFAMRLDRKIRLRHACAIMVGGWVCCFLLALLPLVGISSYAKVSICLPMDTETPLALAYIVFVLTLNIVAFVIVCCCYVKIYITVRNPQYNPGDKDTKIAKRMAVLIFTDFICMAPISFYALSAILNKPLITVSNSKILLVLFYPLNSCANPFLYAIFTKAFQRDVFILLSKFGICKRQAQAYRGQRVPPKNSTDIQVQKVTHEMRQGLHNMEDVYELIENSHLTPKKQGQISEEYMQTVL

SMILES | Potency [1] | Potency [2] | outcome [3] | Potency [4] | outcome [5] | Potency [6] | Potency [7] | outcome [8] | Potency [9] | outcome [10] | outcome [11] | Potency [12] | Potency [13] | outcome [14] | Potency [15] | Potency [16] | max response [17] | Potency [18] | Potency [19]
Cc1cccc(C)c1NC(=O)CN1CCCC1=O | inactive | inactive | inactive | inactive | inactive | inactive | inactive | inactive | inactive | inactive | inactive | inactive | inactive | inactive | inactive | inactive |  |  | 
CNC(=O)O/N=C/C(C)(C)S(C)(=O)=O | inactive |  | inactive | inactive | inactive | inactive | inactive |  | inactive | inactive | inactive |  | inactive |  | inactive | inactive |  |  | 
CNc1cnn(-c2cccc(C(F)(F)F)c2)c(=O)c1Cl | inactive | inactive | inactive | inactive | inactive | inactive | inactive |  | inactive | inactive | inactive | inactive | inactive | inactive | inactive | inactive | -24.9% (inactive) and -29.1% (inactive) |  | 
Cc1ccccc1N |  |  | inactive | inactive | inactive | inactive | inactive | inactive | inactive | inactive | inactive |  | inactive | inactive | inactive | inactive |  | 1.08 µM (active) and inactive | 
c1ccc2c(c1)CCCC2 |  |  | inactive | inactive | inactive | inactive | inactive | inactive | inactive | inactive | inactive | inactive | inactive |  | inactive | inactive |  | inactive | 
O=S(=O)(O)OOS(=O)(=O)O | inactive | inactive | inactive | inactive | inactive | inactive | inactive | inactive | inactive | inactive | inactive | inactive | inactive | inactive | inactive | inactive | 2.97% (inactive) [middle of 4 runs] |  | 
CNC(=O)O/N=C(\SC)C(=O)N(C)C |  |  | inactive | inactive | inactive | inactive | inactive | inactive | inactive | inactive | inactive | inactive | inactive | inactive | inactive | inactive | -3.21% (inactive) and 9.55% (inactive) | inactive | inactive
OCC(O)CCl (centres undefined) |  |  | inactive | inactive | inactive | inactive | inactive |  | inactive | inactive | inactive | inactive | inactive |  | inactive | inactive |  | inactive | 
